# Results from PubChem BioAssay AID518 (Sanford-Burnham Center for Chemical Genomics, 2006).
# The whole screen tested about 64,000 compounds, of which about 55 (0.09%) were called active. A selection follows. Values without a mark were called inactive. How the calls were made is not given here.
# Molecular target: Alkaline phosphatase, tissue-nonspecific isozyme (Homo sapiens) (UniProt P05186)
# Test: inhibition of tissue-nonspecific alkaline phosphatase – biochemical, luminescent (AID 518);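 further: plate controls were vehicle for no effect and reference inhibitor for full effect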
# Conditions: purified TNAP enzyme, luminescent substrate readout; at 20 µM; hits give high values
# Alkaline phosphatase, tissue-nonspecific isozyme (Homo sapiens), sequence (P05186 whole entry, looked up): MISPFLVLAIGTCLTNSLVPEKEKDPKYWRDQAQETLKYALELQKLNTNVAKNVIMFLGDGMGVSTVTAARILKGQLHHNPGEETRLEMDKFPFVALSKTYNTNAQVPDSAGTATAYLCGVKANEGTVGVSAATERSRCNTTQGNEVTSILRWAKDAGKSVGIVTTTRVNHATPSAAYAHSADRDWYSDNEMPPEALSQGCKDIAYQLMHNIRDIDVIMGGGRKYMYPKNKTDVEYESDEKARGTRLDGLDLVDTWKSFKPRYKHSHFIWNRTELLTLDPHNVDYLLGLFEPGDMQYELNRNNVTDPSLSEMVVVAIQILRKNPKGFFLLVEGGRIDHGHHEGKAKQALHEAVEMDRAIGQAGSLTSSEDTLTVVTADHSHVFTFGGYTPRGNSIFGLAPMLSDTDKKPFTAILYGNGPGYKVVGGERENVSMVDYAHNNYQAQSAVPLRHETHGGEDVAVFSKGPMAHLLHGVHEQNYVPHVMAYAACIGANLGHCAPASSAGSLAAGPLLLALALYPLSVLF
row,SMILES,inhibition [%]
1,CCN1C(=O)OC2(CCCCC2)C1(C)O (stereo not drawn),13
2,O=C(NCCN1CCOCC1)c1cc2ccccc2o1,9.4
3,Cc1cc2c(c(Sc3ccccc3)n1)C(=O)OC2,7.5
4,O=C(N1CCOCC1)N1CCN(CC(O)COc2ccc3ccccc3c2)CC1 (stereo not drawn),16.3
5,Cn1c2ccccc2c2nnc(SCN3C(=O)c4ccccc4C3=O)nc21,8.4
6,Cc1cc(C(=O)OCC(=O)Nc2nc(-c3ccccc3)cs2)c(C)o1,1.4
7,O=c1c2ccccc2nc2n1CCCS2,4.5
8,COc1cc2[nH]c3c(N4CCN(c5ccc(Cl)cc5)CC4)ncnc3c2cc1OC,5.3
9,O=C(CCC(=O)c1ccc(F)cc1)OC1CCOC1=O (stereo not drawn),6.6
10,COc1ccccc1N1CCN(C(=O)CSc2ccc3c(C)cc(C)nc3n2)CC1,10.2
11,Oc1ccccc1Oc1ncc(Br)c(N2CCOCC2)n1,-1.3
12,COc1ccccc1-c1nc(SCC(=O)O)n[nH]1,4.7
13,C/C(N)=C(/C#N)C(=O)CSc1ncnc2ccccc12,5.5
14,Cc1nc2sc(C(c3cccc(F)c3)N3CCCC(C)C3)c(O)n2n1 (stereo not drawn),5.8
15,COc1ccc(OC)c2c1CCC2=O,8.1
16,CN(CCCNC(=O)C1CCC(=O)N1Cc1ccc(F)cc1)c1ccccc1 (stereo not drawn),1.1
17,Cc1cc(C(=O)NCCN2CCN(c3cccc(Cl)c3)CC2)n(-c2ccccc2)n1,10.8
18,CCc1c(C)[nH]c2ccc(C)cc2c1=O,7.8
19,CCCCn1c(NCCN(C)C)nc2c1c(=O)[nH]c(=O)n2C,-1
20,O=C(CSc1oc(-c2ccccc2)nc1S(=O)(=O)c1ccc(F)cc1)NCC1CCCO1 (stereo not drawn),1.7
21,O=C(COc1ccc(S(=O)(=O)N2CCOCC2)cc1)Nc1ccc2c(c1)OCCO2,-6.1
22,C=CCN1C(=O)C(O)(CC(=O)c2ccccc2)c2ccccc21 (stereo not drawn),7.7
23,CN(C)c1oc(-c2ccc(OCc3ccc(Cl)cc3)cc2)nc1C#N,5.2
24,O=C(c1ccc(CNS(=O)(=O)c2cccc(C(F)(F)F)c2)cc1)N1CCOCC1,19.5
25,CCn1cnc2sc(C(=O)N3CCN(Cc4ccc5c(c4)OCO5)CC3)c(C)c2c1=O,0.3

row,SMILES,inhibition [%]
1,c1ccc(N2CCN(C3CCSC3)CC2)cc1 (stereo not drawn),13.5
2,COCCNc1ncnc2nc[nH]c12,8.7
3,CCOCCCNC(=O)C(c1ccc(C)cc1)N1CCOCC1 (stereo not drawn),-1
4,CS(=O)(=O)N(CC(=O)NCc1ccc2c(c1)OCO2)c1ccc(Cl)cc1,6.8
5,CCOc1ccc(CNc2ccc3c(c2)ncn3C)cc1,16.9
6,Cc1nccn1CCC(=O)O,5.3
7,CCc1ccccc1N1C(=O)C2CC(C)=C(C)CC2C1=O (stereo not drawn),5.3
8,Cc1cc(C(=O)NC(C)c2ccncc2)cs1 (stereo not drawn),3.5
9,Cc1ccc(S(=O)(=O)Cn2nnnc2C(c2ccc(F)cc2)N2CCCCC2)cc1 (stereo not drawn),3.5
10,CCCCCC(=O)N1CCN(CCN=CC2=C(O)CC(c3ccco3)CC2=O)CC1 (stereo not drawn),8
11,O=C(NCCN1CCOCC1)C1CCN(c2nc3ccccc3o2)CC1,7.3
12,CCCc1ccc(S(=O)(=O)NCCc2ccncc2)cc1,10.5
13,CCc1ccc2[nH]c(=O)c(C(c3nnnn3CC3CCCO3)N3CCCc4ccccc43)cc2c1 (stereo not drawn),19.5
14,COc1cc(C2C3CN(C)CC=C3C(C#N)=C(N)C2(C#N)C#N)ccc1OC(C)C (stereo not drawn),-0.1
15,CC1c2nc3ccccc3n2C(CC(=O)NCc2ccccn2)C(=O)N1Cc1ccccc1 (stereo not drawn),12.3
16,Cc1onc(-c2c(F)cccc2Cl)c1C(=O)Nc1cccc2nsnc12,13.1
17,COc1cc(C)nc(OCCNC(=O)COc2ccc(Cl)cc2Cl)n1,13.3
18,COc1ccc(CNS(=O)(=O)c2ccc(C3CNC(=O)C3)cc2)cc1 (stereo not drawn),8.2
19,O=C(CSc1nnc2scc(-c3ccccc3)n12)N1CCCc2ccccc21,5.3
20,C=CCOc1ccccc1C1C2=C(CC(C)(C)CC2=O)Nc2c1c(=O)n(C)c(=O)n2C (stereo not drawn),4.4
21,COC(=O)N(C)CCCC1(C)C(=O)N(C)c2ccc(O)cc21 (stereo not drawn),8.6
22,c1ccc(CSc2nncn2-c2ccccn2)cc1,17.8
23,Cc1ccnc(NS(=O)(=O)c2cccs2)c1,14.5
24,CCCc1noc2c1C(c1ccoc1)C(C#N)=C(N)N2 (stereo not drawn),15.5
25,CCN(CC)CCCN1C(=O)C(=O)/C(=C(/O)c2ccc3c(c2)OCCO3)C1c1ccc(C)o1 (stereo not drawn),6.3

row,SMILES,inhibition [%]
1,c1ccc(CCc2nn3c(Cn4cnc5ccccc54)nnc3s2)cc1,10.8
2,CCn1c2ccccc2c2nnc(SCC(=O)c3ccccc3)nc21,14.3
3,CC(C)(CNS(=O)(=O)c1ccc(F)cc1)CNS(=O)(=O)c1ccc(F)cc1,10.8
4,COc1ccc(CN(Cc2cc3cc4c(cc3[nH]c2=O)OCO4)C(=O)NC2CCCCC2)cc1,6.8
5,O=C(NCc1ccco1)C(c1ccco1)N(CCc1ccccc1)C(=O)Cn1nnc2ccccc21 (stereo not drawn),12.6
6,Cc1ccc(N2C(=O)C3C(C2=O)C(C(=O)c2ccc(Cl)cc2)N2CCCC32)cc1 (stereo not drawn),12
7,CCOC(=O)c1cccnc1SCC(=O)N(C)c1ccccc1,-1.1
8,O=C(Nc1c(Cl)cc(Cl)cc1C(=O)NCC1CCCO1)c1ccco1 (stereo not drawn),5.4
9,COC(=O)c1nc(NC(=O)C(C)C)n[nH]1,5.3
10,COc1ccc2c(=O)c3c(=O)n(Cc4ccco4)c(-c4ccc(C)cc4)nc3oc2c1,9.7
11,Cc1ccc(OCCn2c(=O)cnc3ccccc32)cc1,3.3
12,CC1CCN(S(=O)(=O)c2cccc(C(=O)Nc3ccccn3)c2)CC1,24.3
13,CCN1C(=O)C(Cc2nc3ccccc3c(=O)n2C)c2ccccc21 (stereo not drawn),10.6
14,COCc1[nH]nc2c1C(c1ccc(OC)cc1)C(C#N)=C(N)O2 (stereo not drawn),16.1
15,COCc1[nH]nc2c1C(c1ccc(OC)c(OC)c1)C(C#N)=C(N)O2 (stereo not drawn),7.1
16,COc1ccccc1C1C2C(=O)N(c3ccccc3)C(=O)C2ON1c1ccccc1 (stereo not drawn),-0.2
17,O=c1[nH]c(-c2ccccc2O)nc2c1CCCC2,8.8
18,Cc1ccc(NC(=O)c2cc(-c3ccco3)on2)cc1,8.1
19,O=C(CN1CCC(n2nnc3cc(F)ccc32)CC1)Nc1ccccc1N1CCOCC1,6.7
20,COc1ccc(S(=O)(=O)Nc2cc(Cl)ccc2OC)cc1,14.2
21,O=c1cc(-c2ccccc2)nc2nc(COc3ccccc3)[nH]n12,1.9
22,O=C(NCc1ccccc1)c1cc(=O)nc2sc(-c3ccccc3)nn12,9.8
23,CCn1c(CNC(=O)c2cccs2)nnc1SCC(=O)NCCc1ccccc1,14
24,C=CCN1C(=O)CS/C1=N/c1nccs1,8.1
25,O=C1C2C3C=CC(C3)C2C(=O)N1c1n[nH]c(CCc2ccccc2)n1 (stereo not drawn),36.8

row,SMILES,inhibition [%]
1,O=C1c2ccccc2C(=O)N1c1n[nH]c(CCc2ccccc2)n1,22.8
2,Cc1ccc(NC(=O)Cn2cnc3c(=O)n(C)c(=O)n(C)c32)c(C)c1,3.9
3,CN(C)c1[nH]c(=O)c(C#N)c2c1CCN2Cc1ccccc1,11.1
4,CCOc1ccc(C2C(C#N)=C(N)Oc3nc[nH]c(=O)c32)cc1OC (stereo not drawn),4.4
5,O=C(CC(Nc1ccccc1)C(=O)O)c1ccccc1 (stereo not drawn),15.2
6,CCOc1ccc(OCC)c(NS(=O)(=O)c2ccc3c(c2)n(C)c(=O)c(=O)n3C)c1,0.5
7,CCOc1ccc(CC(=O)Nc2c(C(N)=O)oc3ccccc23)cc1OCC,5.9
8,CCN(CC)C(=O)c1c[nH]c2ccc(S(=O)(=O)Nc3cc(C)cc(C)c3)cc2c1=O,5.8
9,CS(=O)(=O)N(CC(=O)NC1CCCCC1)c1cccc(Cl)c1,6.8
10,COc1cccc(C(=O)Nc2ccccc2N2CCCC2)c1,9.9
11,O=C(Cn1cc2c(n1)CCCCC2)NCc1ccccc1,9.1
12,Cc1ccc(NC2CC(=O)N(c3ccc(N4CCCCC4)cc3)C2=O)cc1 (stereo not drawn),6.6
13,COc1ccc(CC(=O)Nc2cccc(-c3nnc(-c4ccccc4)o3)c2)cc1OC,6.4
14,O=C(Nc1ccccc1)NC1(C(=O)NCc2ccc3c(c2)OCO3)CCCCC1,-0.2
15,COc1cc(C2c3c(oc4c(C)cc(C)cc4c3=O)C(=O)N2Cc2cccnc2)cc(OC)c1OC (stereo not drawn),4.1
16,Cc1ccc(-c2nc(CS(=O)CC(=O)NCc3ccccn3)c(C)o2)cc1 (stereo not drawn),-7.5
17,CN(C)/C=N/c1nc2ccc3c(c2s1)CCCC3,12.3
18,COc1ccc(N2CCN(CC(=O)Nc3cc4c(cc3C(C)=O)OCO4)CC2)cc1,3.8
19,CSc1ccccc1C(=O)NCc1ccc2c(c1)OCO2,7.3
20,O=C(Nc1ccccc1)N(C1=NCCCCS1)c1ccccc1,8.3
21,C=C(C)Cn1c(SCC(=O)O)nnc1-c1ccc(C(C)(C)C)cc1,10.6
22,Nc1c(S(=O)(=O)c2cccc(Cl)c2)c2nc3ccccc3nc2n1/N=C/c1ccc(O)c(O)c1,11.3
23,CSC1=C(C#N)C(c2cccs2)CC(=O)N1C (stereo not drawn),10.5
